Calls of active or inactive are those of the source. The calls were made as follows: active = hit-call score of the fitted dose curve at least 0.9, where 1 is the maximum; inactive = score below 0.9.

The nature of this experiment: ATG_DR4_LXR_CIS: Attagene CIS-FACTORIAL HepG2 Assay for human Liver X Receptor (LXR), DR4 submotif (AID 2282929). The note with it: HepG2 Attagene DR4 cis-reporter, mRNA transcription; actives raise or lower the signal. How it is done:
ATG_CIS is a cell-based, multiplexed-readout assay that uses HepG2, a human liver cell line, with measurements taken at 24 hours after chemical dosing in a 24-well plate.ATG_DR4_LXR_CIS is one of 52 assay component(s) measured or calculated from the ATG_CIS assay. It is designed to make measurements of mRNA induction, a form of inducible reporter, as detected with fluorescence intensity signals by Reverse transcription polymerase chain reaction (RT-PCR) and Capillary electrophoresis technology.Data from the assay component ATG_DR4_LXR_CIS was analyzed into 1 assay endpoint. This assay endpoint, ATG_DR4_LXR_CIS, was analyzed with bidirectional fitting relative to DMSO as the negative control and baseline of activity. Using a type of inducible reporter, measures of mRNA for gain or loss-of-signal activity can be used to understand the reporter gene at the transcription factor-level as they relate to the gene NR1H2 and NR1H3. Furthermore, this assay endpoint can be referred to as a primary readout, because this assay has produced multiple assay endpoints where this one serves a reporter gene function. To generalize the intended target to other relatable targets, this assay endpoint is annotated to the nuclear receptor intended target family, where the subfamily is non-steroidal.
Human liver HepG2 cells are transiently transfected with multiple reporter transcription units (MRTUs) in 6-well plates using FuGene 6 reagent (Roche; 3 ml FuGene/1 mg DNA). The MRTU constructs are regulated by a cis-regulating element (promoter). […] A major difference between the CIS and TRANS system is that in CIS activities of endogenous TFs are measured, whereas the TRANS assay evaluates changes in activities of exogenous, chimeric NR-Gal4 proteins. […] At the end of 24 hour incubation, total RNA was isolated using TriZol reagent (Invitrogen). The isolated RNA is then reverse-transcribed using oligo(dT) primer and Mo-MLV reverse transcriptase (Invitrogen) with DNAse I (Ambion) treatment for 30 min. The one-tenth of the produced cDNA was amplified by PCR using Taq DNA polymerase (Invitrogen) and two reporter sequence-specific primers. The PCR products were fluorescently labeled by primer extension with 6-arboxyfluorescein (6-FAM) 5'-labeled reporter sequence-specific primer (2 min at 95 C, 20 s at 68 C and 10 min at 72 C) and these products were digested with 5U of HpaI (New England Biolabs) for 2h at 37 C. The fragments were purified using Qiaquick PCR columns (Qiagen), analyzed on an ABI 3130xL genetic analyzer (Applied Biosystems) with peak positions identified by using a set of X-rhodamine (ROX)-labeled MapMarker1000 molecular weight standards (BioVentures). The raw capillary electrophoresis data was processed using Attagraph software (Attagene).
With `C[Si](Cl)(Cl)CCC(F)(F)C(F)(F)C(F)(F)C(F)(F)C(F)(F)C(F)(F)F`, the result was inactive.

As to `CCOC(C=C(C)CCC=C(C)C)OCC`, the result was inactive.

Consider `OCCCCl`, for which the compound was classed as inactive.

`C=C(C)C(=O)OCC(F)(F)C(F)(F)C(F)(F)C(F)F`: the outcome was inactive.

Consider `O=C1c2c(O)ccc(Nc3ccc(CCO)cc3)c2C(=O)c2c([N+](=O)[O-])ccc(O)c21`, for which the result was inactive.

In the case of `CC(=O)c1ccccc1N`, the compound was classed as inactive.

Regarding `C#CC(O)CCC` (stereo not given), the compound was classed as inactive.

As for `OCCCc1cccnc1`, the compound was called inactive.

For the compound `Brc1nc2ccccc2s1`, the concentration at half-maximal activity (AC50) (commonly the concentration giving half of the maximal activity seen) was 100 µM (active).

In the case of `CCc1cc(Cc2cc(CC)c(N)c(CC)c2)cc(CC)c1N`, the AC50 was 24.2 µM (active).

For `Cc1cc(C)c(O)c(C(C)(C)C)c1`, the call was inactive.

For `NC(=O)C(F)(F)C(F)(F)C(F)(F)C(F)F`, the compound was classed as inactive.

`O=C1c2ccccc2C(=O)c2c(Cl)cccc21`: the result was inactive.

Take `CNS(=O)(=O)C(F)(F)C(F)(F)C(F)(F)C(F)(F)C(F)(F)C(F)(F)C(F)(F)C(F)(F)F`: the result was inactive.

Take `CCCCC(CC)COC(=O)c1ccc(N(C)C)cc1` (stereo not given): the AC50 was 64.7 µM (active).

Take `Cc1ccc(O)cn1`: the outcome was inactive.

Consider `c1ccc(C[P+](c2ccccc2)(c2ccccc2)c2ccccc2)cc1`, for which the AC50 is 100 µM (active).

With `O=C(Cl)c1ccc(Cl)cc1Cl`, the compound was classed as inactive.

`OC(O)C(F)(F)C(F)(F)F`: the AC50 is 150 µM (active).

With `CC(C)=CCCC(C)O` (stereo not given), the call was inactive.

Turning to `C=CCOC(=O)CC(C)C`, the call was inactive.

With `C=CC(=O)OCC(F)(F)C(F)(F)C(F)(F)C(F)(F)C(F)(F)C(F)(F)C(F)(F)C(F)F`, the AC50 was 232 µM (active).

As for `CC(C)(C)c1cc(CCC(=O)OCC(COC(=O)CCc2cc(C(C)(C)C)c(O)c(C(C)(C)C)c2)(COC(=O)CCc2cc(C(C)(C)C)c(O)c(C(C)(C)C)c2)COC(=O)CCc2cc(C(C)(C)C)c(O)c(C(C)(C)C)c2)cc(C(C)(C)C)c1O`, the compound was called inactive.

Consider `CC(C)CC=C(C=O)c1ccccc1`, for which the AC50 was 84.9 µM (active).

For `OCC(O)CC(F)(F)C(F)(F)C(F)(F)C(F)(F)C(F)(F)C(F)(F)C(F)(F)C(F)(F)F` (stereo not given), the call was inactive.

Take `OCC(F)(F)C(F)(F)C(F)(F)C(F)(F)C(F)(F)C(F)(F)CO`: the compound was classed as inactive.

With `FC(F)(F)C(F)(F)C(F)(F)C(F)(F)C(F)(F)C(F)(F)C(F)(F)CCI`, the compound was called inactive.

For `O=C(O)C(F)(F)C(F)(F)C(F)(F)OC(F)(C(F)(F)F)C(F)(F)F`, the concentration at half-maximal activity (AC50) is 238 µM (active).

As for `OCCCCC(F)(F)C(F)(F)C(F)(F)C(F)(F)F`, the result was inactive.

`C=C(C)CCCC`: the outcome was inactive.

With `COC(=O)c1ccc(C=O)cc1`, the call was inactive.

Regarding `O=S(=O)(Cl)C(F)(F)C(F)(F)C(F)(F)C(F)(F)C(F)(F)C(F)(F)C(F)(F)C(F)(F)F`, the compound was called inactive.

On to `O=C1C=CC(=O)N1c1ccccc1`, for which the compound was classed as inactive.

Turning to `OCCC(O)CO` (stereo not given), the result was inactive.

Consider `O=c1[nH]cccc1O`, for which the call was inactive.

As to `OCC(F)(F)C(F)(F)C(F)(F)CO`, the call was inactive.

On to `O=C(O)C(F)(F)C(F)(F)C(F)(F)C(F)(F)C(F)(F)C(F)(F)C(F)F`, for which the outcome was inactive.

`CCCCCCCCn1sc(Cl)c(Cl)c1=O`: the result was inactive.

`CO[Si](CCCOCC1CO1)(OC)OC` (stereo not given): the call was inactive.

Consider `F[Si-2](F)(F)(F)(F)F`, for which the outcome was inactive.

The values above are taken from PubChem BioAssay (EPA / NIEHS).
